The subject of the test is VDR:RXRa (NR concentration 270 nM, RXRa partner concentration 90 nM). Description: PBM binding z-score (relative to random genomic background probes); higher = stronger binding; sequences stand for … in GC…GCGATTGACAGCGTAGAATGAAGG
How it is done: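 Protein-binding microarray (Agilent 4x180K custom design, double-stranded 60-nt probes: 5' GC cap, 34-nt variable region, 24-nt constant primer region; full probe sequence given). Purified or IVT nuclear receptor:RXRα heterodimers (3:1 NR:RXRα, mostly 270:90 nM) or homodimers were incubated for 1 h in PBS with 2% milk and no ligand, then detected with Alexa488 antibodies. Fluorescence from o1-orientation probes (~5 replicates averaged) was converted to z-scores against 500 random hg19 background probes. Variable regions are seed direct-repeat (DR0–DR5) sites, all their single-nucleotide variants and half-site ablations.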
As to CTACCAAGGTGAACAAAGTCGTTGATTACTATTC, the PBM binding z-score came out at 0.601.
With CGTCCAAGGTCAATGCTAGGTCAGTAAAAGCATT, the PBM binding z-score turned out to be 4.76.
Then ATATGTAGGTTACATCCGGGTGATTCAGGCTATG, with 0.753; and ACCGAAAGGTCGTGAGGTGAGTATACAGAAAGGC, with 3.62; and ATCTCTAGGTAAAGATAGTTCAGTCAATGCAAAT, with 0.723.
Then ATCTCTAGGTAACCAGGTTCAGTGAATGCCGAAC, with 4.05; and CCTACTGGGCCAAGGTCAATGATCAGTCAAAGCA, with 2.24.
Regarding CCTACTGGGCAACGAAAGGTCATTGATTCAGTGA, the PBM binding z-score stood at 3.7.
Then CCGAGTGGGGCAAGGTTACCATAACGCACAGCCA, with 0.482; and CGTCCAAGCTCATAGGAGGTCAGTGAAGACAGAT, with 1.69; and ACTAGTTGGTCAGCTGAGGTCACAGACAATTCGG, with 4.25.
Next, AGAATGAGGTTATTAACATCAGGGAATTGCGGTC: 1.31.
Sequence CCTATTGGGCCACGAAAGGTCATTGATTCAGTGA gave a PBM binding z-score of 4.16.
Then CAAACTAGGTCAAGCTCAAAGTCGGTTTGTGCCA, with 1.7.
Then TAGCCTAGGTCATGGGACAGTATACCACGCGAAC, with 2.17; and ACAGACAGGTGAGTAAAGGTAACTCAGCTGGACG, with -0.139.
Sequence ACAGACAGGTGATGAAGGTGACTCAGGCTATCAT registered a PBM binding z-score of 0.516.
TCTCGGAGGACAGGAAGGTCAGAGCTTTCCAGAG showed a PBM binding z-score of 1.57.
Next, TAACCTAGGTCATTCAGGGGCCAGTATAGAAAGC: 4.03; CCTACTGGGCTATTCAGAGGTCATTGATCATATG: 3.57; GCTGCTAGGTCAACTGATAGTCAGCTAAAGCTCG: 0.945.
Regarding ACTATTAGTTGAGACGACGGCAACCGATAGGTTG, the PBM binding z-score was -0.484.
On to GGAACGAGGGCATTCGAGTGGATAGCATGGCGAT, for which the PBM binding z-score worked out at 1.32.
Then GGAACGAGGGCAGTCGAGTTGATAGCATGGCGAT, with 1.22; and ACTAGCAGGCCAAGGGTCATTCAAGATTAGTCCG, with 3.49.
Sequence GATGCAGGGTCAAGGCCAGAGTACGCGTATTGAT displayed a PBM binding z-score of 4.21.
Then GATACAGGGTCAGCTAGAGGCCATAGTATGGAAA, with 4.05.
The sequence AGAGTGAGGTTATTAAGATCAGGGAATTGCGGTC displayed a PBM binding z-score of 2.49.
Next, CCTAATGGGCCAAAGGTCATTGATTCCAATGCTC: 4.64; TAGCCTACGTCATTCAGGGGCCAGTATAGAAAGC: -0.219; TCGAGTAGGTGACCAATGGGGCATTCAGCTTTCT: -0.154.
Sequence TTACCAAGGTGAGCTGCGGTCGTTGATCCAACTC displayed a PBM binding z-score of 0.235.
Sequence CATTACGGGTCACTCCAGGTTATAGCATCGGAGT gave a PBM binding z-score of 4.52.
For CGTCAAAGTTCAAGGTACCGTAACAGAAAGCAGC, the PBM binding z-score was found to be 3.76.
Next, TTACCAAGGTGAAAGGTGGTTGATGCACGCCTTG: 0.184; TCAGACAGGTGAAGGTCACTCAGGTACGCAGTCG: 4.18; GTACCAAGGTGAATAGGTCGTCGATGAGTAGGCG: 0.97.
Then TCGAGTAGGTTAGTCGCGGCATTCAGCCAACATA, with -0.415.
With ATCTCTAGGTAAAGTTCAGTCAAAGATCGATAGA, the PBM binding z-score is 1.96.
The sequence GTACCAAGGTGAATACGTCGTTGATGAGTAGGCG had a PBM binding z-score of -0.262.

The record behind these values is the supplement of paper PMC6555819.
